Among the test systems are DU-145 prostate; K-562 leukemia; MALME-3M melanoma; MDA-MB-231 breast; RXF 393 renal; SF-268 CNS; SF-295 CNS; SF-539 CNS; M14 melanoma; UACC-257 melanoma.
Common to all, as to assay: NCI-60 one-dose screen, 48 h (100 = growth as untreated, 0 = no growth, -100 = all killed)
Conditions in all cases: 10 µM unless noted

Molecules are shown by their SMILES. About 83,000 compounds went through this panel and 20% of them were active in at least one assay; those are over-represented in the sample as a whole.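 A percent growth of 40 corresponds to 60% growth inhibition; 0 means no net growth; -100 means all cells died. Active threshold: below 10.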 Values without a mark were called inactive. Active and inactive are the calls of the source.

On to `O=c1nc(NO)[nH]c(=O)n1Cc1ccccc1`, for which the growth with DU-145 prostate was 115%; in the assay with K-562 leukemia, 108%; in the assay with MALME-3M melanoma, 100%; in the assay on MDA-MB-231 breast, 123%; with RXF 393 renal it was 94.8%; in the assay on SF-268 CNS, 106%. The growth in the assay on SF-295 CNS was 93.7%; with SF-539 CNS, 98.7%; with M14 melanoma, 106%.

As to `CN(C)C(=S)SCN1C(=O)c2ccc([N+](=O)[O-])cc2S1(=O)=O`, the growth in the assay on DU-145 prostate was 94.3%; with K-562 leukemia it was 77.8%; in the assay with MALME-3M melanoma, 92.8%; in the assay on MDA-MB-231 breast, 106%; in the assay with RXF 393 renal, 113%; in the assay with SF-268 CNS, 99.9%. The growth is 101% with SF-295 CNS, 102% in the assay with SF-539 CNS, 102% with UACC-257 melanoma and 103% in the assay on M14 melanoma.

`O=c1ccc2ccccc2o1`: the growth was 112% with DU-145 prostate; 112% in the assay on K-562 leukemia; 110% with MALME-3M melanoma; 100% in the assay with MDA-MB-231 breast; 116% in the assay on RXF 393 renal; 102% with SF-268 CNS. Also, the growth in the assay with SF-295 CNS is 97.7%; with SF-539 CNS it was 102%; in the assay on UACC-257 melanoma, 101%; in the assay with M14 melanoma, 104%.

For `Cc1nc2cc(Nc3nc(NCCO)nc(Nc4ccc(F)cc4)n3)ccc2n1Cc1ccccc1`, the growth in the assay on DU-145 prostate was 88.5%; with K-562 leukemia, 19.2%; in the assay with MALME-3M melanoma, 105%; in the assay on MDA-MB-231 breast it was 80.3%; with RXF 393 renal it was 90.2%; in the assay on SF-268 CNS it was 92.2%. Also, the growth in the assay with SF-295 CNS is 86.4%; in the assay with SF-539 CNS it was 94.4%; in the assay on UACC-257 melanoma, 98.8%; with M14 melanoma it was 93%.

For the compound `CN1CCc2c(Sc3ccc(C(=O)NO)cc3)c3ccccc3n2C1`, the growth in the assay with DU-145 prostate was 36.8%; with K-562 leukemia, 28.2%; in the assay on MALME-3M melanoma, 42.4%; in the assay with MDA-MB-231 breast, 8.01% (active); with RXF 393 renal, 52.5%; with SF-268 CNS, 35.9%. The growth is 40.6% in the assay on SF-295 CNS, 17.1% in the assay with SF-539 CNS, 14.1% in the assay on UACC-257 melanoma and 38.1% in the assay with M14 melanoma.

As for `COc1ccccc1-n1c(SCc2cc(OC)c(OC)c(OC)c2)nc2ccc(Cl)cc2c1=O`, the growth with DU-145 prostate is 30.1%; in the assay with K-562 leukemia it was 12.7%; in the assay on MALME-3M melanoma, 33%; with MDA-MB-231 breast, 55.7%; in the assay with RXF 393 renal, 61.5%; in the assay with SF-268 CNS, 41.6%. Also, the growth is 31.9% in the assay on SF-295 CNS, 64.6% with SF-539 CNS and 15.9% with M14 melanoma.

Turning to `CC1(C)N=C(N)N=C(N)N1c1cccc(/C=C/C=C/c2cccc([N+](=O)[O-])c2)c1`, the growth was 73% in the assay with DU-145 prostate; 20.6% in the assay with K-562 leukemia; 66.3% in the assay with MALME-3M melanoma; 81.3% in the assay on MDA-MB-231 breast; 90.4% with RXF 393 renal; 42.5% in the assay with SF-268 CNS. For the same compound, the growth in the assay on SF-295 CNS is 83.8%; in the assay with SF-539 CNS, 15.9%; with UACC-257 melanoma, 41.4%; in the assay with M14 melanoma, 74.5%.

As to `Cc1cc(=O)oc2c1ccc1oc(C(=O)c3ccccc3)c(C)c12`, the growth in the assay with DU-145 prostate was 98.5%; with K-562 leukemia it was 49.2%; in the assay on MALME-3M melanoma, 113%; in the assay on MDA-MB-231 breast it was 76.3%; with RXF 393 renal it was 99.8%; in the assay with SF-268 CNS, 122%. For the same compound, the growth is 55.8% in the assay on SF-295 CNS, 92.5% in the assay with SF-539 CNS, 100% in the assay on UACC-257 melanoma and 77.2% in the assay with M14 melanoma.

As to `O=C1OCC2=C1C(c1ccc3c(c1)OCO3)CC(=O)N2c1cccc(Cl)c1` (configuration not stated), the growth in the assay on DU-145 prostate is 107%; with K-562 leukemia, 102%; in the assay with MALME-3M melanoma, 88.4%; in the assay on MDA-MB-231 breast, 101%; in the assay with RXF 393 renal, 96.5%; in the assay with SF-268 CNS, 110%. In addition, the growth in the assay with SF-295 CNS is 96%; in the assay on SF-539 CNS, 104%; in the assay on UACC-257 melanoma, 104%; in the assay on M14 melanoma, 121%.

As for `COc1cc(-c2nc3ccccc3o2)cc(CN2CCN(c3ccccc3)CC2)c1O`, the growth with DU-145 prostate was 71.8%; with K-562 leukemia it was 40.1%; in the assay on MALME-3M melanoma it was 63%; in the assay with MDA-MB-231 breast it was 69.3%; with RXF 393 renal it was 107%; with SF-268 CNS, 83.3%. Further, the growth in the assay on SF-295 CNS is 36.2%; in the assay with SF-539 CNS it was 94.7%; in the assay with UACC-257 melanoma it was 86.7%; in the assay with M14 melanoma, 52.5%.

As to `CC(C)(C)[Si](C)(C)OC1[C@@H](CNC(=O)NC(=O)CCl)O[C@@H](n2cnc3c(N)ncnc32)[C@H]1O[Si](C)(C)C(C)(C)C` (some centres not stated), the growth in the assay with DU-145 prostate was 23%; with K-562 leukemia, -33.9% (active); in the assay with MALME-3M melanoma, -67.3% (active); with MDA-MB-231 breast it was -76.8% (active); in the assay with RXF 393 renal, -13.3% (active); in the assay with SF-268 CNS it was -76.6% (active). Moreover, the growth in the assay with SF-295 CNS is -57.4% (active); with SF-539 CNS, 15%; with M14 melanoma, 23.3%.

As for `COC(=O)c1c2c(c(C)[n+]([O-])c1C)C(=O)C(NCc1ccc(O)cc1)=CC2=O`, the growth with DU-145 prostate is -69.2% (active); with K-562 leukemia, 6.74% (active); in the assay with MALME-3M melanoma, -98.5% (active); in the assay on MDA-MB-231 breast, -10.3% (active); in the assay on RXF 393 renal it was -4.53% (active); in the assay on SF-268 CNS it was -9.31% (active). Besides, the growth in the assay on SF-295 CNS is -9.04% (active); in the assay with SF-539 CNS, -59.7% (active); with UACC-257 melanoma, -62.4% (active); with M14 melanoma, -76.5% (active).

Regarding `COc1cc2oc(-c3ccc(O)cc3)cc(=O)c2c(O)c1I`, the growth in the assay with DU-145 prostate is 104%; in the assay with K-562 leukemia, 92.6%; in the assay on MALME-3M melanoma it was 115%; with MDA-MB-231 breast it was 99%; in the assay on RXF 393 renal it was 138%; in the assay on SF-268 CNS it was 105%. Also, the growth in the assay with SF-295 CNS is 97%; in the assay on SF-539 CNS, 100%; in the assay on UACC-257 melanoma, 96.6%; with M14 melanoma, 110%.

For `O=C1CCC(N2Cc3c(C#CCCCNC(=O)c4cc5c(o4)C(=O)c4ccccc4C5=O)cccc3C2=O)C(=O)N1` (configuration not stated), the growth is -98.1% (active) in the assay with DU-145 prostate; 16.2% with K-562 leukemia; -97.6% (active) in the assay with MALME-3M melanoma; -2.23% (active) with MDA-MB-231 breast; -15.4% (active) with RXF 393 renal; -10.1% (active) with SF-268 CNS. The growth in the assay with SF-295 CNS is -87% (active); in the assay on SF-539 CNS, -94.2% (active); with UACC-257 melanoma it was -79% (active); in the assay with M14 melanoma it was -87.8% (active).

The values are drawn from PubChem BioAssay (NCI).
